target: Heat shock cognate 71 kDa protein (UniProt P11142)
Sequence (P11142 whole entry): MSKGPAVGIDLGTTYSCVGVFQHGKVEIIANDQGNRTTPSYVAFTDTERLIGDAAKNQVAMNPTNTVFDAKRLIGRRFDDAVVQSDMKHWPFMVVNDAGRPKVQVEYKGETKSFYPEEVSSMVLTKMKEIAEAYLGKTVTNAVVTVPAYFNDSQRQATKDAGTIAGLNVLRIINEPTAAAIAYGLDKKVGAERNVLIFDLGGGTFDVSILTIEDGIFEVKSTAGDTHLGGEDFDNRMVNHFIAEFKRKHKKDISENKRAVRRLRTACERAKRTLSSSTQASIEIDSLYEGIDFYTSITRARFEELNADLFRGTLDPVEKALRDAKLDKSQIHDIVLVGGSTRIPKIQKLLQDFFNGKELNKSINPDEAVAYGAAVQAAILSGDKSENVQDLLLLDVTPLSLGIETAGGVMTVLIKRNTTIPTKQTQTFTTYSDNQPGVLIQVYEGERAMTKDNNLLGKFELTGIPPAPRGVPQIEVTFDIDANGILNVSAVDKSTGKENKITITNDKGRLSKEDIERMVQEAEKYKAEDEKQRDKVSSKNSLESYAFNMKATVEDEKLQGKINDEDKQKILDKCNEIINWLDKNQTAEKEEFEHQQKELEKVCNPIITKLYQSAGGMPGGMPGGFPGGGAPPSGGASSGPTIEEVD

Glyceraldehyde-3-phosphate dehydrogenase, P04406, sequence (P04406 whole entry): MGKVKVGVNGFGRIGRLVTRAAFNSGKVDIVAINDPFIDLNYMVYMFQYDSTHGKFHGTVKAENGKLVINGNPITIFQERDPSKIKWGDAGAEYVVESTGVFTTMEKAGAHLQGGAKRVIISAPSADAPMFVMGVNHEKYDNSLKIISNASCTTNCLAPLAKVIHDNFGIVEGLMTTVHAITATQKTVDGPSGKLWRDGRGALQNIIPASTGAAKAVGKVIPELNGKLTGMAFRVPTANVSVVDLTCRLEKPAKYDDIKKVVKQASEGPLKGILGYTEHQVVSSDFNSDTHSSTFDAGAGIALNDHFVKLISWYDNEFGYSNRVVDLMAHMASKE

Substance | listed as a hit
Heat shock 70 kDa protein 4L, O95757 | yes
Glyceraldehyde-3-phosphate dehydrogenase, P04406 | yes
Thioredoxin, P10599 | yes

From article PMC12214610
